Laboratory results as given in PubChem BioAssay (Tox21).
Records with an inconclusive call do not appear. Entries that show only a call come without a potency. Calls of active or inactive are those of the source. The call rests on the fitted dose curve; in most records, active means well fitted cell-killing curve with a large enough effect in the repeat runs; inconclusive means weak or mixed curves, or effect the other way; inactive means flat fitted curve, though single readings scatter.
Potency means the concentration at half of the fitted maximal effect.

Assay: Caspase-3/7 induction in HepG2 cells by small molecules, qHTS cell viability counter screen (AID 1346981); further: nearly all actives have a fitted effect of over 30% in size
Details: CellTiter-Fluor fluorescence, 17 h; series mostly up to 92.4 µM
From the text: U.S. Tox21 Program National Center for Advancing Translational Sciences [NCATS] NIH Chemical Genomics Center [NCGC] U.S. Environmental Protection Agency [EPA] National Institutes of Environmental Health Sciences [NIEHS] National Toxicology Program [NTP] U.S. Food and Drug Administration [FDA] Tox21 Assay Overview: Apoptosis is a process of programmed cell death and plays a central role in the development of multicellular organisms. It is a highly regulated process and induces cell death by activating caspases, which are the members of cysteine aspartic acid-specific protease (caspase) family. Caspases involved in apoptosis are classified by their mechanism of action as initiator caspases (caspase-2, -8, -9 and -10) and executioner caspases (caspase-3, -6, and -7). Inhibition of apoptosis results in number of cancers, autoimmune diseases, inflammatory diseases and viral infection. To identify small molecule compounds that induce apoptosis, a homogeneous, luminescent Caspase-Glo 3/7 assay was used. Wild type HepG2 cells were used to screen Tox21 libraries for identifying caspase-3/7 activity inducers. Also cytotoxicity of the compounds was tested in parallel by measuring the cell viability using CellTiter-Fluor assay system in the same wells.
Tox21 Assay Protocol Summary: HepG2 cells were dispensed at 2,000 per well in 5uL of culture medium into white solid bottom 1536-well plates (Corning Life Sciences, Corning, NY) using a Multidrop Combi (Thermo Scientific, Waltham, MA) dispenser. The assay plates were incubated at 37 C and 5% CO2 for 5hr, and then 23nL of compounds dissolved in DMSO and positive control were transferred using a Pintool station ([…], San Diego, CA). The assay plates were incubated at 37C and 5% CO2 for 17hr. For cytotoxicity read, after 16hr incubation at 37C, 1uL CellTiter-Fluor reagent (Promega Corporation, Madison, WI) was added to each well of the assay plates using Flying Reagent Dispenser (FRD, Aurora Discovery, San Diego, CA). After 1hr incubation at 37C and 5% CO2, the fluorescence signal was quantified using a ViewLux plate reader (PerkinElmer, Shelton, CT).
In the case of `O=C(Nc1ccc2c(c1)Cc1ccccc1-2)C(F)(F)F`, the Potency was “inactive”.
In the case of `C/C(=C(\CCO)SS/C(CCO)=C(\C)N(C=O)Cc1cnc(C)nc1N)N(C=O)Cc1cnc(C)nc1N`, the Potency was “inactive”.
In the case of `Cc1cc(SC2=C(O)C[C@@](CCc3ccc(N)cc3)(C(C)C)OC2=O)c(C(C)(C)C)cc1CO`, the Potency was “inactive”.
For `CCCCC(CC)COCCC#N` (stereo not given), the Potency was “inactive”.
For `COC=O`, the activity change, negative = cytotoxicity was 7.73% [at 8.39 µM] (inactive).
For `C=CC(C)(O)CC/C=C(/C)CCC=C(C)C` (stereo not given), the Potency was “inactive”.
For `O=C(O)c1ccncc1`, the Potency was “inactive”.
For `COC(=O)c1cc(Cl)ccc1[N+](=O)[O-]`, the Potency was “inactive”.
With `COc1ccc(C(=O)Nc2ccccc2)cc1[N+](=O)[O-]` the Potency was “inactive”.
In the case of `CCc1ccc2c(c1)C(=O)c1ccccc1C2=O`, the Potency was “inactive”.
For `O=Cc1ccc([N+](=O)[O-])cc1`, the Potency was “inactive”.
For `NC(=O)c1cc[n+](CC2=C(C(=O)[O-])N3C(=O)[C@@H](NC(=O)Cc4cccs4)[C@H]3SC2)cc1`, the Potency was “inactive”.
With `O=P(c1ccccc1)(c1ccccc1)c1ccccc1` the Potency was “inactive”.
With `O=C(O)c1ccc(O)c(O)c1` the Potency was “inactive”.
For `O=C1C=CCCC1`, the Potency was “inactive”.
In the case of `CCCCCCCCCCCC(=O)OCC`, the Potency was “inactive”.
For `CC(C)(C(=O)O)c1ccc(C(O)CCCN2CCC(C(O)(c3ccccc3)c3ccccc3)CC2)cc1` (stereo not given), the Potency was “inactive”.
With `Cc1c(Nc2ncccc2C(=O)O)cccc1C(F)(F)F` the Potency was “inactive”.
For `CCOc1ccc(NC(C)=O)cc1N`, the Potency was “inactive”.
In the case of `CC(C)(Cc1c[nH]c2ccccc12)NCC(O)COc1ccccc1C#N` (stereo not given), the Potency was “inactive”.
In the case of `O=C1c2ccccc2C(=O)C1c1ccc2cc(S(=O)(=O)O)cc(S(=O)(=O)O)c2n1`, the Potency was 33.1 µM (active).
In the case of `CC/C=C/CCO`, the Potency was “inactive”.
For `Cc1nc2sccn2c(=O)c1CCN1CCC(=C(c2ccc(F)cc2)c2ccc(F)cc2)CC1`, the Potency was “inactive”.
In the case of `SCCOCCOCCS`, the Potency was “inactive”.
In the case of `O=C(O)c1ccccc1-n1cc(C(=O)O)c(=O)c2cc(Nc3c(F)cc(F)cc3Cl)c(Cl)cc21`, the Potency was “inactive”.
With `CC1(C)CC(=O)CC(C)(C)N1` the Potency was “inactive”.
For `NCCOCCOCCN`, the Potency was “inactive”.
In the case of `CCCCCCCCCC(C)C=O` (stereo not given), the Potency was “inactive”.
In the case of `CC1=C(C)C(=O)C(CCCCC#CCCCC#CCO)=C(C)C1=O`, the Potency was “inactive”.
In the case of `C[Si](C)(C)O[Si](C)(C)O[Si](C)(C)C`, the Potency was “inactive”.
With `C[C@]12CCC(=O)C=C1[C@@H]1C[C@@H]1[C@H]1[C@@H]3[C@@H]4C[C@@H]4[C@@]4(CCC(=O)O4)[C@@]3(C)CC[C@@H]12` the Potency was “inactive”.
With `O=C1CCCN1CCO` the Potency was “inactive”.
With `O=c1[nH][nH]c2ccccc12` the Potency was “inactive”.
For `O=Cc1ccc(Cl)c([N+](=O)[O-])c1`, the Potency was “inactive”.
In the case of `OCCc1ccncc1`, the Potency was “inactive”.
With `CCCC1CCOC(C)S1` (stereo not given) the Potency was “inactive”.
With `C=CC(O)CCCCC` (stereo not given) the Potency was “inactive”.
For `CCCCCCCCCCCCCCCCCCCl`, the activity change, negative = cytotoxicity was -0.332% [at 8.39 µM] (inactive).
For `O=C(C1CCCCC1)N1CC(=O)N2CCCc3ccccc3C2C1` (stereo not given), the Potency was “inactive”.
For `[O-][n+]1ccc(Cl)cc1`, the Potency was “inactive”.
